Activity calls are given as the source filed them.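 Rule for the calls, unless noted: active = fluorescence slope after compound addition differing from the mean of all screened samples at 99.7% confidence, in either direction; inactive = the rest.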

The nature of test [1]: inhibitors of TNFa-induced NFkB p65 translocation, primary screen, imaging, HUVEC, MLSMR starter and 10KST1 sets (AID 438;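 active = inhibition above 20% together with a positive visual image hit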;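 note: compound added about 3h40 before a 20 min TNFalpha stimulation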;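 for inhibition: signal is the nuclear over cytoplasmic p65 intensity ratio per well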). The note with it: HUVEC TNFa-induced p65 nuclear translocation; cell count: measured here: nuclei count (cytotoxicity indicator), at 2.08 µM; inhibition: at 2 µM, stronger effect = higher value, 0% TNFa-plus-vehicle, 100% no-TNFa wells.
Test [2] in a line: reduction of polyQ htt aggregates in cells – imaging, exon1htt(103Q)mCFP cells, high-content imaging, primary screen (AID 483;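 active = visual image review flags a hit and inhibition of aggregation exceeds 20%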;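 note: compound exposure lasted 3 days before fixation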;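 for nuclei count: percent of the per-plate median nuclei count of sample wells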). The note with it: exon1htt(103Q)mCFP cell line, aggregate imaging, at 2 µM; inhibition of aggregation: stronger effect = higher value; nuclei count: measured here: cell count, toxicity.
The nature of test [3]: endothelial E-selectin expression blockers – imaging, HUVEC, immunofluorescence, MLSMR starter and 10KST1 sets, primary screen (AID 487;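 active = visually confirmed hit in the image check and inhibition above 20%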;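 for inhibition: signal is fraction of cell area covered by stained E-selectin grains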;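 for nuclei count: 100% = median nuclei count of all wells on the same plate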). The settings on record: HUVEC TNFalpha-induced E-selectin immunofluorescence imaging, at 2 µM; inhibition: stronger effect = higher value; nuclei count: measured here: cell number, toxicity.
In test [4] the target is Voltage-gated potassium channel subunit beta-2 (Rattus norvegicus) (UniProt P62483). Briefly: inhibitors of rat Kvbeta2 reductase activity – biochemical, NADPH fluorescence, primary screen (AID 622;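 active = fluorescence slope higher than the sample average by over 3 SD, cut at about -0.22 in these data, passing the limit was not always enough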;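 note: slope of raw intensity against log time taken from 70 to 1610 s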). The note with it: recombinant KvBeta, 4-cyanobenzaldehyde reduction, at 10 µM, stronger effect = higher value.
Sequence of Voltage-gated potassium channel subunit beta-2 (Rattus norvegicus) (P62483 whole entry, looked up): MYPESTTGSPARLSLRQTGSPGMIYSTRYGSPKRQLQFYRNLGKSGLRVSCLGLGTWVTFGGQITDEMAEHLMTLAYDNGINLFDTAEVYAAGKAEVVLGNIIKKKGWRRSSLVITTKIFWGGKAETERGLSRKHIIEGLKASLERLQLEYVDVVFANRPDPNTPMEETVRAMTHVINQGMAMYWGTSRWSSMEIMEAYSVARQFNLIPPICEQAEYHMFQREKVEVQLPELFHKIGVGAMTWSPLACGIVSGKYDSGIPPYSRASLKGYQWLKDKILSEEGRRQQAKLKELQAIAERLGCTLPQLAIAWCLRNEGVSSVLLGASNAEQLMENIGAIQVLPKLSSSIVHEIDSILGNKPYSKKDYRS
For test [5] the target is unchanged. Kind of test: enhancers of rat Kvbeta2 NADPH turnover – biochemical, NADPH fluorescence, primary screen (AID 623;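 active = NADPH fluorescence slope more negative than the mean of all samples by about 3 SD, 99.7% confidence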;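 note: fluorescence intensity change per second fitted from 20 to 320 s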). The note with it: Recombinant KvBeta, NADPH fluorescence decrease slope, 10 min; at 10 µM; stronger effect = lower value.
Test [6] has as its target Alpha-2C adrenergic receptor (Homo sapiens) (UniProt P18825). Briefly: compounds altering alpha2C-coupled GIRK flux – cell-based, HEK293 alpha2C/GIRK1/2, thallium flux, primary screen (AID 624).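 Note: slope of fluorescence ratio to pre-addition baseline per second over 15 to 24 s.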 The note with it: thallium flux BTC fluorescence, at 10 µM, actives lie on both sides.
Test [7] in a line: blockers of RIG-like receptor reporter activation – cell-based, Sendai virus stimulus, luciferase, 10K MLSCN set, TLR/RLR signaling modifier project, primary screen (AID 602276;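 active = inhibition at or above 50% at 10 µM; inactive = inhibition below 50%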;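 note: firefly luciferase from ISG56 promoter only with Renilla not read in this screen; 0% = Sendai virus plus DMSO and 100% = medium plus DMSO without virus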). The settings on record: HEK293 RL24 IRF3 luciferase reporter, at 10 µM, stronger effect = higher value.
Test [8] in a line: TLR3 IRF3 reporter activation blockers – cell-based, poly I:C stimulus, luciferase, 10K MLSCN set, primary screen (AID 602277;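 active = inhibition of the reporter signal at or above 50%; inactive = inhibition below 50%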). The settings on record: HEK293-TLR3 RL24 IRF3 luciferase reporter, at 10 µM, stronger effect = higher value.

Sequence of Alpha-2C adrenergic receptor (Homo sapiens) (P18825 whole entry, looked up): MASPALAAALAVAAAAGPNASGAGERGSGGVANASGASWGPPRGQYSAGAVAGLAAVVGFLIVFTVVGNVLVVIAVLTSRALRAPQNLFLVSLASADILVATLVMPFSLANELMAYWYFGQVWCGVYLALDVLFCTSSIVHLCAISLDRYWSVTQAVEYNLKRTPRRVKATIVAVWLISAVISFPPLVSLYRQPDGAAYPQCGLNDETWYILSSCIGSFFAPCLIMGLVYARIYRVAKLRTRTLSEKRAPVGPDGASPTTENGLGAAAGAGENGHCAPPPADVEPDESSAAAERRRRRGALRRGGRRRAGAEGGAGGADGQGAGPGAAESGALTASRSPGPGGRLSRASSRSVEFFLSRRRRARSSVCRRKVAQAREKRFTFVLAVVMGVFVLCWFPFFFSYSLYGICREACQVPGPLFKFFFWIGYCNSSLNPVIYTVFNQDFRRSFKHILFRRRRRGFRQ

Consider `CC(NC(=O)C1CCCN(S(=O)(=O)c2cccs2)C1)c1ccccc1` (stereo not given), for which, in test [1], the cell count is 816. Also, the inhibition was -1.4% (inactive) in test [1], -1.1% (inactive) in test [3], 12.2% (inactive) in test [7] and 34.2% (inactive) in test [8]. The inhibition of aggregation in test [2] was -6.6% (inactive). Besides, the nuclei count in test [2] came to 106%; in test [3], 112%. For the same compound, in test [4], the fluorescence slope was -0.583 (inactive). For the same compound, in test [5], the NADPH fluorescence slope was -4.2e-05 (inactive). In addition, in test [6], the slope is 0.00498 (inactive).
With `CCOC(=O)C1=C(O)CCn2c1nc1ccccc12`, in test [1], the cell count turned out to be 376. The inhibition is 2% (inactive) in test [1], -214% (inactive) in test [3], 9.43% (inactive) in test [7] and -0.0537% (inactive) in test [8]. In test [2], the inhibition of aggregation was 14.2% (inactive). In addition, the nuclei count in test [2] turned out to be 56.5%; in test [3] it was 98.6%. In addition, the fluorescence slope in test [4] is -0.504 (inactive). Moreover, the NADPH fluorescence slope in test [5] was -0.000164 (inactive). The slope in test [6] was 0.005 (inactive).
Regarding `Cc1ccc(-c2ccc(=O)n(CC(=O)NCCCN3CCCCC3C)n2)cc1` (stereo not given), the cell count in test [1] amounted to 397. Also, the inhibition in test [1] was 5% (inactive); in test [3], 14.8% (inactive); in test [7], 11.3% (inactive); in test [8], 21.8% (inactive). Besides, the inhibition of aggregation in test [2] was 3% (inactive). Also, the nuclei count stood at 98.2% in test [2] and 96% in test [3]. In test [4], the fluorescence slope was -0.497 (inactive). Further, the NADPH fluorescence slope in test [5] is -1.9e-05 (inactive). In test [6], the slope is 0.0058 (inactive).
Turning to `Cc1cc(C)nc(Sc2ccc3nnc(C(F)(F)C(F)(F)C(F)(F)F)n3n2)n1`, the cell count in test [1] worked out at 564. Besides, the inhibition is -21.1% (inactive) in test [1], 4.1% (inactive) in test [3], -0.722% (inactive) in test [7] and 24.8% (inactive) in test [8]. In addition, in test [2], the inhibition of aggregation was -9.9% (inactive). Also, the nuclei count in test [2] is 115%; in test [3] it was 99.7%. The fluorescence slope in test [4] was -0.495 (inactive). For the same compound, the NADPH fluorescence slope in test [5] was -3.3e-05 (inactive). Besides, the slope in test [6] was 0.00541 (inactive).
For the compound `CC1CCN(C(=O)CSc2nnc(-c3ccc(S(=O)(=O)N4CCOCC4)cc3)n2C)CC1`, in test [1], the cell count was 446. In addition, the inhibition in test [1] was 3.5% (inactive); in test [3] it was -169% (inactive); in test [7] it was 3.11% (inactive); in test [8], 0.175% (inactive). Moreover, the inhibition of aggregation in test [2] was -5.5% (inactive). Besides, the nuclei count in test [2] is 97.2%; in test [3], 114%. Besides, the fluorescence slope in test [4] was -0.612 (inactive). In addition, in test [5], the NADPH fluorescence slope was -4.4e-05 (inactive). In addition, in test [6], the slope is 0.00393 (inactive).
In the case of `CN(C(=O)C1CCCO1)c1nnc(-c2ccncc2)s1` (stereo not given), the cell count in test [1] came to 279. Further, the inhibition in test [1] was -2.1% (inactive); in test [3], -10.8% (inactive); in test [7] it was -12% (inactive); in test [8], -17.4% (inactive). The inhibition of aggregation in test [2] is 4.6% (inactive). Also, the nuclei count in test [2] and in test [3] was 103% in each case. For the same compound, in test [4], the fluorescence slope is -0.322 (inactive). In test [5], the NADPH fluorescence slope was -4.6e-05 (inactive). Besides, in test [6], the slope was 0.00538 (inactive).
For `CN(C(=O)c1ccc2c(=O)n3c(nc2c1)CCCCC3)c1ccccc1`, the cell count in test [1] turned out to be 588. The inhibition was -10.7% (inactive) in test [1], 63.2% (active) in test [3], 11.2% (inactive) in test [7] and 8.93% (inactive) in test [8]. Moreover, the inhibition of aggregation in test [2] is 23.6% (inactive). The figures for the nuclei count in test [2] and in test [3] were 93.9% and 76.9%, respectively. Besides, in test [4], the fluorescence slope was -0.457 (inactive). In test [5], the NADPH fluorescence slope was -0.000341 (inactive). In addition, the slope in test [6] was 0.00528 (inactive).
As for `COc1ccccc1-n1c(C)nnc1SCC(=O)Nc1cccc(C(C)=O)c1`, in test [1], the cell count turned out to be 388. Besides, the inhibition in test [1] is 4.3% (inactive); in test [3], 52.4% (inactive); in test [7] it was 17.5% (inactive); in test [8], 13.3% (inactive). Moreover, the inhibition of aggregation in test [2] was 3.5% (inactive). The nuclei count is 104% in test [2] and 95.1% in test [3]. Also, the fluorescence slope in test [4] is -0.355 (inactive). The NADPH fluorescence slope in test [5] is -8e-06 (inactive). Also, the slope in test [6] is 0.00484 (inactive).
As to `C=CCOC(=O)COc1ccc2c(C)c(C)c(=O)oc2c1C`, in test [1], the cell count turned out to be 373. Besides, the inhibition in test [1] is -3.6% (inactive); in test [3], -22.7% (inactive); in test [7], -3.09% (inactive); in test [8], 3.78% (inactive). Besides, the inhibition of aggregation in test [2] is -9.6% (inactive). Also, the nuclei count in test [2] was found to be 102%; in test [3], 105%. Also, in test [4], the fluorescence slope was -0.608 (inactive). For the same compound, in test [5], the NADPH fluorescence slope was -5.7e-06 (inactive). The slope in test [6] is 0.00552 (inactive).
`COc1ccc(NS(=O)(=O)c2ccc(NC(C)=O)cc2)cc1OC`: in test [1], the cell count was 352. Further, the inhibition was -8.4% (inactive) in test [1], -3.3% (inactive) in test [3], -6.14% (inactive) in test [7] and -66.4% (inactive) in test [8]. In test [2], the inhibition of aggregation is 2.1% (inactive). Besides, the nuclei count in test [2] was 99.6%; in test [3], 76.2%. Moreover, the fluorescence slope in test [4] is -0.379 (inactive). Besides, the NADPH fluorescence slope in test [5] was 1.1e-05 (inactive). The slope in test [6] was 0.00616 (inactive).

Source of the values: PubChem BioAssay.
